Drawing on PubChem BioAssay (NCI), this text covers growth for eight molecules.

Holding throughout (experiment): NCI-60 one-dose screen, 48 h (100 = growth as untreated, 0 = no growth, -100 = all killed)
Holding throughout (conditions): 10 µM unless noted

Assay [1] deals with RPMI-8226 leukemia.
The subject of assay [2] is OVCAR-8 ovarian.
Assay [3] concerns OVCAR-5 ovarian.
Assay [4] concerns OVCAR-4 ovarian.
For assay [5], the system named is SK-OV-3 ovarian.
The subject of assay [6] is IGROV1 ovarian.
The subject of assay [7] is OVCAR-3 ovarian.
The test system of assay [8] is HS 578T breast.
The subject of assay [9] is NCI/ADR-RES ovarian.
In assay [10] the test system is T-47D breast.
Assay [11] concerns BT-549 breast.
The subject of assay [12] is MDA-MB-435 melanoma.
Assay [13] concerns SW-620 colon.
For assay [14], the system named is MCF7 breast.
The subject of assay [15] is HCT-116 colon.
The subject of assay [16] is HCC-2998 colon.
Assay [17] concerns KM12 colon.

Compounds without any hit were thinned out: in the full panel of roughly 83,000, 20% have a hit.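 Assay: single dose, 48 h. Readout: percent growth (0 = no net growth; negative = cell death). Active: <10.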 A number with no mark means an inactive call. Activity calls are given as the source filed them.

With `COCCOC(=O)COc1ccc(OC)cc1`, the growth in assay [1] is 97.3%; in assay [2] it was 101%; in [3], 104%; in assay [4] it was 94.2%; in [5], 112%; in [6], 101%. The growth in assay [7] is 95.4%; in assay [8], 101%; in assay [9], 104%; in assay [10], 120%; in [11] it was 103%; in assay [12], 89.8%. Further, the growth in [13] is 93.5%; in assay [14], 97.3%; in assay [15] it was 106%; in assay [16] it was 111%; in assay [17], 100%.
`NS(=O)(=O)c1ccc(-n2nc(-c3ccccc3)ccc2=O)cc1`: the growth is 109% in assay [1]; 101% in assay [2]; 113% in assay [3]; 117% in [4]; 99.6% in assay [5]; 72.3% in assay [6]. Further, the growth was 112% in assay [7]; 106% in assay [8]; 103% in assay [9]; 93.8% in [10]; 123% in assay [11]; 113% in assay [12]. The growth in assay [13] was 108%; in assay [14], 96%; in [15], 102%; in [16], 108%; in [17] it was 99.6%.
For `CCCCc1ccc(N=Nc2ccc(OCC[N+](C)(C)C)cc2)cc1`, the growth was 17.8% in assay [1]; 26.8% in assay [2]; 76.2% in assay [3]; 71.8% in assay [4]; 74.8% in assay [5]; 19.2% in assay [6]. The growth in assay [7] is 30.2%; in assay [8], 72.3%; in assay [9] it was 104%; in assay [10] it was 88.7%; in assay [11], 56.4%; in [12], 88.6%. Besides, the growth in assay [13] is 49.6%; in [14], 85.1%; in assay [15], 48.7%; in [16], 25.6%; in assay [17], 29.9%.
Turning to `COc1ccc2oc(=O)cc(-c3nc4ccc(N)cc4[nH]3)c2c1`, the growth in [1] was 83.4%; in [2], 89.9%; in assay [3], 92.6%; in assay [4], 95.8%; in assay [5], 77.5%; in [6] it was 76.7%. The growth in [7] is 86.2%; in assay [8], 81.5%; in assay [9] it was 88%; in [10], 51.8%; in [11], 77.1%; in assay [12], 106%. The growth in [13] is 103%; in assay [14], 77.2%; in assay [15], 88.6%; in assay [16] it was 97.9%; in [17], 87.7%.
For the molecule `N#Cc1c(-c2ccc(Cl)cc2)cc(-c2cc3ccccc3o2)nc1SCC(=O)c1ccc(Cl)cc1`, the growth in assay [1] was 83.6%; in assay [2] it was 104%; in assay [3] it was 88.4%; in [4], 104%; in assay [5] it was 103%; in [6] it was 71.5%. Also, the growth was 104% in assay [7]; 96.3% in [8]; 97.9% in [9]; 108% in assay [10]; 112% in [11]; 104% in assay [12]. Also, the growth was 94.2% in assay [13]; 112% in assay [14]; 94.1% in [15]; 102% in assay [16]; 94.9% in assay [17].
Take `C=C(C)[C@@H]1CC[C@]2(C(=O)OCCOCCOCC[P+](c3ccccc3)(c3ccccc3)c3ccccc3)CC[C@]3(C)[C@H](CC[C@@H]4[C@@]5(C)CC[C@H](OC(C)=O)C(C)(C)[C@@H]5CC[C@]43C)[C@@H]12`: the growth in assay [1] is -63.9% (active); in assay [2], -78.2% (active); in [3], -86.2% (active); in assay [4], -82.1% (active); in [5], -94.5% (active); in assay [6], -83.9% (active). For the same molecule, the growth in [7] is -95.8% (active); in assay [8], -48.3% (active); in assay [9] it was 4.3% (active); in assay [10], -76.7% (active); in assay [11], -89.8% (active); in assay [12], -91.3% (active). Besides, the growth in [13] was -77.9% (active); in assay [14], -76% (active); in assay [15], -92.2% (active); in assay [16], -88.4% (active); in [17], -89.8% (active).
Turning to `O=C(Nc1ccc(N=Cc2ccccc2O)cc1)NC1C=c2ccccc2=CC1` (stereo unspecified), the growth in assay [1] is 94%; in assay [2] it was 95.9%; in assay [3], 103%; in [4], 116%; in assay [5] it was 103%; in assay [6], 108%. In addition, the growth was 99.1% in assay [7]; 102% in assay [8]; 101% in [9]; 91.3% in [10]; 86.6% in assay [11]; 104% in assay [12]. Also, the growth is 105% in [13]; 92.6% in assay [14]; 104% in assay [15]; 100% in [16]; 103% in [17].
As for `Cc1cnc(SCc2ccc(Cl)cc2Cl)nc1Nc1ccc(Cl)c(Cl)c1`, the growth was 86.7% in assay [1]; 91.9% in assay [2]; 103% in assay [3]; 93.9% in assay [4]; 97.9% in [5]; 82.8% in assay [6]. The growth in assay [7] was 99.6%; in [8] it was 90.8%; in [9], 95.9%; in [10] it was 68%; in [11], 101%; in assay [12], 104%. For the same molecule, the growth is 102% in assay [13]; 85.4% in [14]; 77.3% in assay [15]; 103% in [16]; 89.4% in [17].
